# Assay results published in the supplement of paper PMC9446081.
# The whole screen tested about 39,000 compounds, of which about 220 (0.56%) showed activity. For the sample, actives were picked, then their nearest neighbours and some compounds at random.
# System: Escherichia coli K-12 BW25113
# Assay: relative growth (OD600 normalised to plate interquartile mean) (fraction); higher = less growth inhibition, active = 0.2 or less
# Settings: 50 µM; LB; incubation time: overnight (16-24 h)
# 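Also: Wild-type cells incubated without shaking, value is the mean of two biological replicates.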
row,Compound,relative growth
1,C[C@@H]1CN([C@@H](C)CO)C(=O)c2cccc(NC(=O)Nc3ccc(F)cc3)c2O[C@H]1CN(C)S(=O)(=O)c1cn(C)cn1,0.984 (inactive)
2,COc1ccc(S(=O)(=O)N(C)C[C@H]2Oc3c(NS(=O)(=O)c4c(C)noc4C)cccc3C(=O)N([C@H](C)CO)C[C@H]2C)cc1,0.997 (inactive)
3,O=C(CCCCCC(=O)N/N=C/[C@H](O)[C@@H](O)[C@H](O[C@@H]1O[C@H](CO)[C@H](O)[C@H](O)[C@H]1O)[C@H](O)CO)NO,1.01 (inactive)
4,COc1ccc(NC(=O)N(C)C[C@@H]2OCCCC[C@@H](C)Oc3ccc(NC(=O)Nc4ccccc4)cc3C(=O)N([C@H](C)CO)C[C@@H]2C)cc1,1.01 (inactive)
5,C[C@H](CO)N1C[C@H](C)[C@@H](CN(C)Cc2ccc3c(c2)OCO3)Oc2c(NC(=O)Nc3cccc4ccccc34)cccc2C1=O,1.01 (inactive)
6,CC1(C)S[C@H]2[C@@H](NC(=O)[C@@H](NC(=O)N3CCN(S(C)(=O)=O)C3=O)c3ccccc3)C(=O)N2[C@@H]1C(=O)O,0.237 (inactive)
7,C=CCOC(=O)[C@H]1[C@@H]2C(=O)O[C@@H](c3ccccc3)[C@@H](c3ccccc3)N2[C@@H](c2ccc(OCCOC(=O)NCCCCCC(=O)NO)cc2)[C@@]12C(=O)Nc1ccc(I)cc12,0.993 (inactive)
8,CCCCCOc1ccc(-c2cc(-c3ccc(C(=O)N[C@H]4C[C@@H](O)[C@@H](O)NC(=O)[C@H]5[C@@H](O)[C@@H](C)CN5C(=O)[C@H]([C@@H](O)CC(N)=O)NC(=O)[C@H]([C@@H](O)[C@@H](O)c5ccc(O)c(OS(=O)(=O)O)c5)NC(=O)[C@H]5C[C@@H](O)CN5C(=O)[C@H]([C@@H](C)O)NC4=O)cc3)no2)cc1,0.952 (inactive)
9,COC(=O)CCC(C)C1CCC2C3C(O)CC4CC(O)CCC4(C)C3CC(O)C12C (stereo unspecified),1.03 (inactive)
10,COCCOC(=O)N1C(=O)[C@@]2(c3cc(C#CCCO)ccc31)[C@H](C(=O)Nc1nc3ccccc3s1)[C@H]1C(=O)O[C@H](c3ccccc3)[C@H](c3ccccc3)N1[C@@H]2c1ccc(O)cc1,1.02 (inactive)
11,Cn1nc(-c2ccccn2)nc2c(=O)n(C)c(=O)nc1-2,0.933 (inactive)
12,C[C@@H]1CN([C@H](C)CO)C(=O)Cc2cc(NC(=O)Cn3cnnn3)ccc2O[C@H]1CN(C)Cc1ccncc1,0.971 (inactive)
13,Cc1nnc(NCc2ccccc2)n(N)c1=O,0.975 (inactive)
14,O=C1NCCN1c1cccnc1,1.01 (inactive)
15,NC(=O)c1cc[n+](CC2=C(C(=O)O)N3C(=O)[C@@H](NC(=O)Cc4cccs4)[C@H]3SC2)cc1,1.04 (inactive)
16,Nc1c2ccccc2nc2ccccc12,0.0461 (active)
17,CC1(C)SC2C(NC(=O)Cc3ccccc3)C(=O)N2C1C(=O)[O-].[K+] (stereo unspecified),0.576 (inactive)
18,Cc1ccc(S(=O)(=O)O)cc1.NC1CCN(c2nc3c(cc2F)c(=O)c(C(=O)O)cn3-c2ccc(F)cc2F)C1.O (stereo unspecified),0.0925 (active)
19,COc1ccc(S(=O)(=O)N(C)C[C@@H]2OCCCC[C@H](C)Oc3ccc(NC(=O)Nc4cccc5ccccc45)cc3C(=O)N([C@H](C)CO)C[C@H]2C)cc1,0.966 (inactive)
20,O=C(NC(CO)C(O)c1ccc([N+](=O)[O-])cc1)C(Cl)Cl (stereo unspecified),0.0428 (active)
21,C[C@@H]1CCCCO[C@H](CN(C)Cc2ccccc2)[C@@H](C)CN([C@@H](C)CO)C(=O)c2cc(NS(=O)(=O)c3ccc(Cl)cc3)ccc2O1,0.981 (inactive)
22,COc1ccc(Cc2cnc(N)nc2N)cc1OC,0.0502 (active)
23,C[C@H]1CN([C@@H](C)CO)C(=O)c2cccc(NS(=O)(=O)c3cn(C)cn3)c2O[C@@H]1CN(C)S(=O)(=O)c1cccs1,1.01 (inactive)
24,C[C@H](CO)N1C[C@H](C)[C@@H](CN(C)C(=O)NC2CCCCC2)Oc2ccc(NC(=O)Nc3cccc4ccccc34)cc2C1=O,1.04 (inactive)
25,COc1ccc(C(=O)Nc2ccc3c(c2)C(=O)N(C)[C@@H]2CC[C@@H](CC(=O)NCC4CC4)O[C@H]2CO3)cc1,0.96 (inactive)
26,Cc1noc(C)c1S(=O)(=O)Nc1ccc2c(c1)CC(=O)N([C@H](C)CO)C[C@@H](C)[C@H](CN(C)Cc1ccncc1)O2,0.995 (inactive)

row,Compound,relative growth
1,CCCCCc1ccccn1,0.974 (inactive)
2,Cc1ccc(S(=O)(=O)N(C)C[C@@H]2OCCCC[C@H](C)Oc3ccc(NC(=O)Nc4ccc(F)cc4)cc3C(=O)N([C@H](C)CO)C[C@H]2C)cc1,0.983 (inactive)
3,COc1ccc(NC(=O)Nc2ccc3c(c2)C(=O)N([C@H](C)CO)C[C@@H](C)[C@@H](CN(C)CC2CCCCC2)OCCCC[C@@H](C)O3)cc1,0.984 (inactive)
4,CO[C@H]1CN(C)C(=O)c2cc(NS(=O)(=O)CC(F)(F)F)ccc2OC[C@@H](C)N(Cc2nccs2)C[C@@H]1C,0.962 (inactive)
5,C[C@@H]1CN([C@H](C)CO)S(=O)(=O)c2ccc(C#CC3(O)CCCC3)cc2O[C@H]1CN(C)C(=O)Nc1cccc(F)c1,1 (inactive)
6,C[C@H]1CN([C@@H](C)CO)C(=O)c2cccc(NS(=O)(=O)c3cccs3)c2O[C@@H]1CN(C)S(=O)(=O)c1ccc(F)cc1,1.02 (inactive)
7,C[C@H](CO)N1C[C@H](C)[C@@H](CN(C)S(C)(=O)=O)Oc2c(NC(=O)Nc3ccc4c(c3)OCO4)cccc2C1=O,0.991 (inactive)
8,Nc1c2c(=O)[nH]c(=O)cc-2[nH]n1-c1ccccc1,0.972 (inactive)
9,C[C@H](CO)N1C[C@H](C)[C@@H](CN(C)S(=O)(=O)c2ccc(F)cc2)Oc2ccc(NC(=O)c3ccncc3)cc2CC1=O,0.989 (inactive)
10,COc1ccc(CN(C)C[C@@H]2OCCCC[C@H](C)Oc3ccc(NS(=O)(=O)c4ccc(OC)cc4)cc3C(=O)N([C@H](C)CO)C[C@H]2C)cc1,0.994 (inactive)
11,Nc1ccc(/C=C/c2ccccc2)cc1,0.999 (inactive)
12,COC(=O)c1c(C)cc(OC(=O)c2c(C)cc(O)c(C=O)c2O)c(C)c1O,0.867 (inactive)
13,C[C@@H]1CCCCO[C@H](CN(C)C(=O)NC2CCCCC2)[C@@H](C)CN([C@H](C)CO)C(=O)c2cc(NS(=O)(=O)c3ccccc3)ccc2O1,0.983 (inactive)
14,C[C@@H]1CN([C@H](C)CO)C(=O)c2cccc(NC(=O)Nc3cccc4ccccc34)c2O[C@H]1CN(C)S(=O)(=O)c1ccccc1,0.987 (inactive)
15,COc1ccc([Si](C)(C)[C@H]2[C@H](CCOC(=O)NCCCCCC(=O)NO)O[C@]3(C(=O)N(Cc4cccc(N5CCCCC5=O)c4)c4ccccc43)[C@@H]2C)cc1,1.02 (inactive)
16,CO[C@H]1CN(C)C(=O)c2ccc(NS(C)(=O)=O)cc2OC[C@H](C)N(C(=O)C2CCCCC2)C[C@@H]1C,0.962 (inactive)
17,N[C@H]1CCN(c2nc3c(cc2F)c(=O)c(C(=O)O)cn3-c2ccc(F)cc2F)C1,0.17 (active)
18,NC[C@H]1OB(O)c2c(OCCCO)cccc21,0.04 (active)
19,C[C@H](CO)N1C[C@H](C)[C@H](CN(C)S(=O)(=O)c2cn(C)cn2)OCCCC[C@H](C)Oc2ccc(NS(=O)(=O)c3cccs3)cc2C1=O,1.01 (inactive)
20,COc1ccc(S(=O)(=O)N(C)C[C@H]2Oc3ccc(NS(=O)(=O)c4ccc(F)cc4)cc3C(=O)N([C@H](C)CO)C[C@H]2C)cc1,1.02 (inactive)
21,Oc1c(Br)cc(Br)c2cccnc12,0.379 (inactive)
22,NC(=O)N/N=C/c1ccc([N+](=O)[O-])o1,0.0425 (active)
23,CN(C)C1C(O)=C(C(N)=O)C(=O)C2(O)C(O)=C3C(=O)c4c(O)cccc4C(C)(O)C3CC12.Cl (stereo unspecified),0.056 (active)
24,CN(C)[C@@H]1C(=O)C(C(=O)NCN2CCCC2)=C(O)[C@@]2(O)C(O)=C3C(=O)c4c(O)cccc4[C@@](C)(O)[C@H]3C[C@@H]12,0.516 (inactive)
25,CN1CCN(CC(=O)N2c3ccccc3C(=O)Nc3cccnc32)CC1.Cl.Cl,1.08 (inactive)
